Test [1] in a line: inhibitors of TNFa-induced NFkB p65 translocation, primary screen, imaging, HUVEC, MLSMR starter and 10KST1 sets (AID 438;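 active = inhibition above 20% together with a positive visual image hit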;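 also: compound added about 3h40 before a 20 min TNFalpha stimulation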;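 as to inhibition: signal is the nuclear over cytoplasmic p65 intensity ratio per well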). The note with it: HUVEC TNFa-induced p65 nuclear translocation; cell count: measured here: nuclei count (cytotoxicity indicator), at 2.08 µM; inhibition: at 2 µM, stronger effect = higher value, 0% TNFa-plus-vehicle, 100% no-TNFa wells.
Test [2] is described as follows: reduction of polyQ htt aggregates in cells – imaging, exon1htt(103Q)mCFP cells, high-content imaging, primary screen (AID 483).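 Also: compound exposure lasted 3 days before fixation.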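 As to nuclei count: percent of the per-plate median nuclei count of sample wells.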 As to conditions: exon1htt(103Q)mCFP cell line, aggregate imaging, at 2 µM; inhibition of aggregation: stronger effect = higher value; nuclei count: measured here: cell count, toxicity.
The nature of test [3]: endothelial E-selectin expression blockers – imaging, HUVEC, immunofluorescence, MLSMR starter and 10KST1 sets, primary screen (AID 487;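 active = visually confirmed hit in the image check and inhibition above 20%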;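 as to inhibition: signal is fraction of cell area covered by stained E-selectin grains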;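 as to nuclei count: 100% = median nuclei count of all wells on the same plate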). As to conditions: HUVEC TNFalpha-induced E-selectin immunofluorescence imaging, at 2 µM; inhibition: stronger effect = higher value; nuclei count: measured here: cell number, toxicity.
Test [4] has as its target Voltage-gated potassium channel subunit beta-2 (Rattus norvegicus) (UniProt P62483). The experiment in a line: inhibitors of rat Kvbeta2 reductase activity – biochemical, NADPH fluorescence, primary screen (AID 622;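 active = fluorescence slope higher than the sample average by over 3 SD, cut at about -0.22 in these data, passing the limit was not always enough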;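 also: slope of raw intensity against log time taken from 70 to 1610 s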). The note with it: recombinant KvBeta, 4-cyanobenzaldehyde reduction, at 10 µM, stronger effect = higher value.
For test [5] the target is unchanged. The experiment in a line: enhancers of rat Kvbeta2 NADPH turnover – biochemical, NADPH fluorescence, primary screen (AID 623;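 active = NADPH fluorescence slope more negative than the mean of all samples by about 3 SD, 99.7% confidence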;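 also: fluorescence intensity change per second fitted from 20 to 320 s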). As to conditions: Recombinant KvBeta, NADPH fluorescence decrease slope, 10 min; at 10 µM; stronger effect = lower value.
The target in test [6] is Alpha-2C adrenergic receptor (Homo sapiens) (UniProt P18825). Put plainly: compounds altering alpha2C-coupled GIRK flux – cell-based, HEK293 alpha2C/GIRK1/2, thallium flux, primary screen (AID 624;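 active = fluorescence slope after compound addition differing from the mean of all screened samples at 99.7% confidence, in either direction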;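 also: slope of fluorescence ratio to pre-addition baseline per second over 15 to 24 s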). As to conditions: thallium flux BTC fluorescence, at 10 µM, actives lie on both sides.
Alpha-2C adrenergic receptor (Homo sapiens), sequence (P18825 whole entry, looked up): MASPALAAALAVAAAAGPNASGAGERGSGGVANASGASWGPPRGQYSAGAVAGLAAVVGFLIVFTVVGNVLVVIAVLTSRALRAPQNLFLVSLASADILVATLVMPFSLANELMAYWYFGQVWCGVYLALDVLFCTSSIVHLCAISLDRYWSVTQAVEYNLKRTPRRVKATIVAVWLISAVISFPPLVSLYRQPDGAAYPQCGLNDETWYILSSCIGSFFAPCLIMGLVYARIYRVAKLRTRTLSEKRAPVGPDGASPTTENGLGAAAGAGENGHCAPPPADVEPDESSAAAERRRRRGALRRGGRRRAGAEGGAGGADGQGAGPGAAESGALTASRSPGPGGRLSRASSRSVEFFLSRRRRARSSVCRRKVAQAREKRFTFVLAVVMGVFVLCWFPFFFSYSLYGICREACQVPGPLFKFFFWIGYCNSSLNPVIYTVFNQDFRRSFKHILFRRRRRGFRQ
Test [7] in a line: blockers of RIG-like receptor reporter activation – cell-based, Sendai virus stimulus, luciferase, 10K MLSCN set, TLR/RLR signaling modifier project, primary screen (AID 602276;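 active = inhibition at or above 50% at 10 µM; inactive = inhibition below 50%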;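 also: firefly luciferase from ISG56 promoter only with Renilla not read in this screen; 0% = Sendai virus plus DMSO and 100% = medium plus DMSO without virus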). The note with it: HEK293 RL24 IRF3 luciferase reporter, at 10 µM, stronger effect = higher value. On the technique in general: A reporter such as luciferase makes a cellular process visible.
A short description of test [8]: TLR3 IRF3 reporter activation blockers – cell-based, poly I:C stimulus, luciferase, 10K MLSCN set, primary screen (AID 602277;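 active = inhibition of the reporter signal at or above 50%; inactive = inhibition below 50%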). The note with it: HEK293-TLR3 RL24 IRF3 luciferase reporter, at 10 µM, stronger effect = higher value.

Structures are written as SMILES. Activity calls are given as the source filed them.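 The calls were made as follows, unless noted: active = visual image review flags a hit and inhibition of aggregation exceeds 20%; inconclusive = visual hit but inhibition at or below 20%; inactive = no hit on visual image review.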

Voltage-gated potassium channel subunit beta-2 (Rattus norvegicus), sequence (P62483 whole entry, looked up): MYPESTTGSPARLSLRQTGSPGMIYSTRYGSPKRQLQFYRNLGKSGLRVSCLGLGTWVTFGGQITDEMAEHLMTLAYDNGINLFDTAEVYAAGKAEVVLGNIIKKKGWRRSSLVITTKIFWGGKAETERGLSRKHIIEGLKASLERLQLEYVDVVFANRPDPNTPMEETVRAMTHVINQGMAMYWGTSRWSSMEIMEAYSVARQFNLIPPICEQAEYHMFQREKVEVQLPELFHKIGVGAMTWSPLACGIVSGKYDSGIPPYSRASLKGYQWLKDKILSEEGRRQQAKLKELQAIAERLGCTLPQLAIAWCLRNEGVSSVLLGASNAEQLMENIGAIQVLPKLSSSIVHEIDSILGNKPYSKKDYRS

In general, inhibition refers to the change of the read-out against control, counted positive when it falls. As for `COc1cccc(NC(=O)C2C3C=CC4(O3)C2C(=O)N(C(C)C)C4C(=O)NC2CCCCC2C)c1` (centres undefined), the cell count in test [1] was 424. Also, the inhibition in test [1] was 2.6% (inactive); in test [3] it was -98.5% (inactive); in test [7], 2.64% (inactive); in test [8], 7.71% (inactive). Further, the inhibition of aggregation in test [2] was -8.5% (inactive). The nuclei count amounted to 110% in test [2] and 114% in test [3]. For the same compound, the fluorescence slope in test [4] is -0.525 (inactive). The NADPH fluorescence slope in test [5] is 3.5e-06 (inactive). The slope in test [6] was 0.00614 (inactive).
Turning to `COC(=O)c1cc(=O)nc2sc(-c3cccs3)nn12`, the cell count in test [1] turned out to be 349. Besides, the inhibition in test [1] was 5.5% (inactive); in test [3], -73.7% (inactive); in test [7] it was 12.6% (inactive); in test [8], 29.9% (inactive). Besides, the inhibition of aggregation in test [2] is 4.7% (inactive). The nuclei count in test [2] was 100%; in test [3], 105%. The fluorescence slope in test [4] is -0.463 (inactive). Also, the NADPH fluorescence slope in test [5] was -2.2e-05 (inactive). The slope in test [6] was 0.006 (inactive).
For the compound `COc1ccc(C2CC(C(F)(F)F)n3ncc(C(=O)NCc4cccnc4)c3N2)cc1OC` (centres undefined), in test [1], the cell count was determined as 313. In addition, the inhibition in test [1] is 0.3% (inactive); in test [3], 8% (inactive); in test [7], 5.88% (inactive); in test [8], 20.9% (inactive). Further, the inhibition of aggregation in test [2] was 8.9% (inactive). The results for the nuclei count in test [2] and in test [3] were 57.1% and 91.9%, respectively. Besides, in test [4], the fluorescence slope is -0.388 (inactive). Further, the NADPH fluorescence slope in test [5] was -3.2e-05 (inactive). Further, in test [6], the slope is 0.00287 (inactive).
For the compound `CCc1nnc(NC(=O)CSc2nnc(-c3cc4ccccc4cc3O)n2CC)s1`, in test [1], the cell count stood at 674. Also, the inhibition is -7.8% (inactive) in test [1], -52.3% (inactive) in test [3], 7.37% (inactive) in test [7] and 11.2% (inactive) in test [8]. Also, the inhibition of aggregation in test [2] is 1.7% (inactive). In addition, the nuclei count in test [2] stood at 109%; in test [3] it was 125%. Moreover, the fluorescence slope in test [4] was -0.511 (inactive). In test [5], the NADPH fluorescence slope is 2.5e-06 (inactive). Besides, in test [6], the slope is 0.00587 (inactive).
As to `COCCn1c(SCc2csc(-c3ccccc3)n2)nc2ccccc21`, the cell count in test [1] came out at 639. The inhibition was 7.2% (inactive) in test [1], -24.6% (inactive) in test [3], 1.52% (inactive) in test [7] and -1.01% (inactive) in test [8]. Besides, in test [2], the inhibition of aggregation was -4% (inactive). In addition, the nuclei count was 97.2% in test [2] and 96.8% in test [3]. Further, in test [4], the fluorescence slope was -0.456 (inactive). For the same compound, the NADPH fluorescence slope in test [5] is 7.6e-05 (inactive). Also, the slope in test [6] is 0.00574 (inactive).
As for `COc1cc(NC(=O)C2C3C=CC(C3)C2C(=O)O)c(OC)cc1Cl` (centres undefined), the cell count in test [1] is 406. For the same compound, the inhibition was 0.8% (inactive) in test [1], 19.6% (inactive) in test [3], -7.81% (inactive) in test [7] and 20.2% (inactive) in test [8]. Further, the inhibition of aggregation in test [2] was -31% (inactive). In addition, the nuclei count was determined as 98.6% in test [2] and 90% in test [3]. Besides, the fluorescence slope in test [4] was -0.49 (inactive). Also, the NADPH fluorescence slope in test [5] was -6.5e-06 (inactive). Besides, the slope in test [6] was 0.00705 (inactive).
As to `CCOC(=O)C(NC(C)=O)(NS(=O)(=O)c1ccccc1)C(F)(F)F` (centres undefined), in test [1], the cell count turned out to be 537. Moreover, the inhibition was -2.4% (inactive) in test [1], 39.5% (inactive) in test [3], 10.5% (inactive) in test [7] and 14.2% (inactive) in test [8]. For the same compound, the inhibition of aggregation in test [2] was 18.4% (inactive). In addition, the nuclei count in test [2] turned out to be 88.5%; in test [3], 90.8%. In addition, the fluorescence slope in test [4] is -0.616 (inactive). In addition, in test [5], the NADPH fluorescence slope is 5.2e-06 (inactive). Besides, the slope in test [6] was 0.00712 (inactive).
Consider `COC(=O)CSc1nc2nc(C)cc(C)n2n1`, for which the cell count in test [1] came out at 722. The inhibition in test [1] is -4.5% (inactive); in test [3], -33.5% (inactive); in test [7], 11.7% (inactive); in test [8], 28.1% (inactive). Also, the inhibition of aggregation in test [2] is 0.1% (inactive). Moreover, the nuclei count in test [2] came to 98.6%; in test [3], 108%. For the same compound, in test [4], the fluorescence slope was -0.552 (inactive). In addition, the NADPH fluorescence slope in test [5] was -1.8e-05 (inactive). Moreover, in test [6], the slope is 0.00719 (inactive).
Consider `CCOC(=O)C(CCc1nnc(N)s1)C(=O)OCC`, for which, in test [1], the cell count turned out to be 710. In addition, the inhibition in test [1] is -6.3% (inactive); in test [3] it was -16.4% (inactive); in test [7], 16.5% (inactive); in test [8] it was 11.9% (inactive). The inhibition of aggregation in test [2] is 3.1% (inactive). Moreover, the figures for the nuclei count in test [2] and in test [3] were 105% and 98.7%, respectively. The fluorescence slope in test [4] is -0.474 (inactive). Besides, the NADPH fluorescence slope in test [5] was 1.7e-06 (inactive). The slope in test [6] is 0.00419 (inactive).
On to `COc1ccc(C(=O)NCc2ccccc2OC)cc1`, for which the cell count in test [1] is 590. For the same compound, the inhibition is -0.6% (inactive) in test [1], -25.9% (inactive) in test [3], -2.6% (inactive) in test [7] and -7.58% (inactive) in test [8]. In test [2], the inhibition of aggregation is -15.5% (inactive). In addition, the nuclei count in test [2] came to 107%; in test [3] it was 111%. In test [4], the fluorescence slope was -0.47 (inactive). The NADPH fluorescence slope in test [5] was -0.000293 (inactive). Besides, the slope in test [6] is 0.00583 (inactive).
On to `CCCn1cc(C(CC(=O)O)C(=O)O)c2ccccc21` (centres undefined), for which the cell count in test [1] was determined as 319. The inhibition in test [1] is 0.2% (inactive); in test [3] it was -112% (inactive); in test [7], 13.9% (inactive); in test [8], 17.2% (inactive). The inhibition of aggregation in test [2] is 11% (inactive). In addition, the nuclei count in test [2] was 97.5%; in test [3], 126%. In test [4], the fluorescence slope is -0.399 (inactive). The NADPH fluorescence slope in test [5] is -3.1e-05 (inactive). In addition, in test [6], the slope was 0.00576 (inactive).
With `Cc1nnc(SCC(=O)NCCN2C(=O)CSC2=O)s1`, in test [1], the cell count came to 413. Besides, the inhibition was 2.2% (inactive) in test [1], -195% (inactive) in test [3], 9.12% (inactive) in test [7] and 19.5% (inactive) in test [8]. In test [2], the inhibition of aggregation is 19.8% (inactive). Further, the nuclei count amounted to 65.4% in test [2] and 125% in test [3]. In test [4], the fluorescence slope is -0.606 (inactive). In addition, the NADPH fluorescence slope in test [5] was -1e-05 (inactive). The slope in test [6] was 0.00749 (inactive).
As to `CCc1ccc(C2CC(c3ccccc3)n3ncnc3N2)cc1` (centres undefined), the cell count in test [1] is 626. Further, the inhibition in test [1] was 1.1% (inactive); in test [3] it was -22.9% (inactive); in test [7], 13.8% (inactive); in test [8] it was 28.3% (inactive). Moreover, in test [2], the inhibition of aggregation was 25.1% (inactive). The nuclei count in test [2] stood at 72%; in test [3], 70.6%. The fluorescence slope in test [4] was -0.586 (inactive). In addition, in test [5], the NADPH fluorescence slope is -3.4e-05 (inactive). Further, the slope in test [6] was 0.00702 (inactive).
Turning to `CCc1c(C)c2ccc(OCC(=O)OC)cc2oc1=O`, the cell count in test [1] is 342. The inhibition was 2.2% (inactive) in test [1], 32.2% (inactive) in test [3], 12.5% (inactive) in test [7] and 18.6% (inactive) in test [8]. Also, the inhibition of aggregation in test [2] is 9.8% (inactive). The nuclei count in test [2] is 78.5%; in test [3], 97.7%. The fluorescence slope in test [4] was -0.165 (inactive). Also, the NADPH fluorescence slope in test [5] was -1.1e-05 (inactive). Moreover, in test [6], the slope is 0.00537 (inactive).

The values above are taken from PubChem BioAssay.
